In PubChem BioAssay (Tox21):
Results filed as inconclusive are left out. Unmarked numbers belong to inactive results. Active and inactive are the calls of the source. The call rests on the fitted dose curve; in most records, active means well fitted activation curve with a large enough effect in the repeat runs; inconclusive means weak or mixed curves; inactive means no such curve, though single readings can be large or run the other way.

Test: qHTS assay for small molecules that induce genotoxicity in human embryonic kidney cells expressing luciferase-tagged ATAD5 (AID 651632); further: nearly all actives have a fitted effect of over 15% in size
Details: HEK293T ATAD5-luciferase induction, 16 h; series mostly up to 83.3 µM; activation: at the top concentration
Text: U.S. Tox21 Program National Center for Advancing Translational Sciences [NCATS] NIH Chemical Genomics Center [NCGC] U.S. Environmental Protection Agency [EPA] National Institutes of Environmental Health Sciences [NIEHS] National Toxicology Program [NTP] U.S. Food and Drug Administration [FDA] Tox21 Assay Overview: As cancer cells divide rapidly and during every cell division they need to duplicate their genome by DNA replication. The failure to do so results in the cancer cell death. Based on this concept, many chemotherapeutic agents were developed but have limitations such as low efficacy and severe side effects etc. A new cell based assay was developed to find the compounds that effectively block DNA replication either by directly damaging DNA or by inhibiting other cellular mechanisms. Enhanced Level of Genome Instability Gene 1 (ELG1; human ATAD5) protein levels increase in response to various types of DNA damage. Using a luciferase reporter-gene tagged with ATAD5, a cell-based assay [developed by Kyungjae Myung, NHGRI, NIH] was used to measure the induction of ATAD5 in human embryonic kidney cells (HEK293T). So, increase in luciferase activity can be used to identify the compounds that cause genetic stress.
Tox21 Assay Protocol Summary: For genotoxicity screening, 2,000 cells in 5 uL/well were dispensed into white, solid-bottom 1536-well plates using a Multidrop Combi (Thermo Scientific) dispenser. Following transfer of 23 nL compound or DMSO vehicle by a pin tool, the plates were incubated 16 hr at 37C and 5% CO2. 5 ul Amplite (AAT Bioquest, Inc.) was then added to each plate and following 30 min incubation at room temperature, luciferase activity was quantified on a ViewLux CCD-based plate reader.
On the % scale 0 is the no-effect control and ±100 the full control effect.

Q: For `O=[N+]([O-])c1ccc(F)c([N+](=O)[O-])c1`, which Potency is on record?
A: The Potency was “inactive”.

Q: With `CCc1ccc(C(=O)NN(C(=O)c2cc(C)cc(C)c2)C(C)(C)C)cc1` as the molecule, how does the “activation” value read?
A: Its value is -8.76%.

Q: With `CC(C)(C)C(O)C(Oc1ccc(Cl)cc1)n1cncn1` (stereo not given) as the molecule, how does the “activation” value read?
A: The value was -5.26%.

Q: Which “activation” value does the source give for `CC(Cl)Cl` here?
A: The value was 4.37%.

Q: Which “activation” value does the source give for `CC(C)(C)c1cc([N+](=O)[O-])cc([N+](=O)[O-])c1O` here?
A: The value was -10.6%.

Q: Which “activation” value does the source give for `COc1nn(CSP(=S)(OC)OC)c(=O)s1` here?
A: Its value is -9.78%.

Q: For `NC(=O)CI`, which “activation” value is on record?
A: The value was 0.958% [at 95.3 µM].

Q: For `C[C@@H]1CC[C@H]2[C@@H](C)C(=O)O[C@@H]3O[C@@]4(C)CC[C@@H]1[C@]32OO4`, which “activation” value is on record?
A: The value was -9.88%.

Q: Which “activation” value does the source give for `COC(=O)C(C)N(C(=O)Cc1ccccc1)c1c(C)cccc1C` (stereo not given) here?
A: The value was -6.05%.

Q: For `O=Cc1ccc(Cl)cc1Cl`, which “activation” value is on record?
A: Its value is 0.209% [at 95.3 µM].

Q: With `COc1nn(C(=O)NS(=O)(=O)c2ccccc2OC(F)(F)F)c(=O)n1C` as the molecule, how does the “activation” value read?
A: Its value is -0.435%.

Q: Which “activation” value does the source give for `Nc1ccc([N+](=O)[O-])cc1[N+](=O)[O-]` here?
A: The value was 0.346%.

Q: For `Oc1ccc(Cl)c(Cl)c1Cl`, which “activation” value is on record?
A: Its value is -10.2% [at 95.3 µM].

Q: Which “activation” value does the source give for `CO/C=C(/C(=O)OC)c1ccccc1COc1cccc(C(F)(F)F)n1` here?
A: The value was -6%.

Q: Which “activation” value does the source give for `O=S1(=O)OC(c2cc(Br)c(O)c(Br)c2)(c2cc(Br)c(O)c(Br)c2)c2ccccc21` here?
A: Its value is -13.3%.

Q: Which “activation” value does the source give for `C=CC[C@]1(O)CC[C@H]2[C@@H]3CCC4=CC(=O)CCC4=C3C=C[C@@]21C` here?
A: The value was -4.45%.

Q: For `C=CC(=O)OCC(C)C`, which “activation” value is on record?
A: Its value is 1.25%.

Q: With `CC(=O)C(C)(C)C` as the molecule, how does the “activation” value read?
A: Its value is -2.77% [at 95.3 µM].

Q: With `Cc1ccccc1C(=O)Nc1cccc(OC(C)C)c1` as the molecule, how does the “activation” value read?
A: The value was -4.34%.

Q: For `O=S1OC[C@@H]2[C@H](CO1)[C@]1(Cl)C(Cl)=C(Cl)[C@@]2(Cl)C1(Cl)Cl` (stereo not given in full), which “activation” value is on record?
A: Its value is -8.72%.

Q: For `Clc1cccc(SC2CCNCC2)n1`, which “activation” value is on record?
A: The value was -5.84%.

Q: With `CCCCc1c(C)nc(NCC)nc1OS(=O)(=O)N(C)C` as the molecule, how does the “activation” value read?
A: Its value is -8.99%.

Q: Which “activation” value does the source give for `C=CC(=O)OCC(C)O` (stereo not given) here?
A: The value was -4.32% [at 95.3 µM].

Q: For `C(=NC1CCCCC1)=NC1CCCCC1`, which Potency is on record?
A: Its Potency is “inactive”.

Q: With `CO/N=C(/C(=O)OC)c1ccccc1COc1ccccc1C` as the molecule, how does the “activation” value read?
A: Its value is -6.49%.

Q: Which “activation” value does the source give for `C=C(C#N)CCC#N` here?
A: Its value is 1.92%.

Q: With `C[N+](C)(C)CCCl` as the molecule, how does the “activation” value read?
A: Its value is 0.929% [at 95.3 µM].

Q: With `COC(=O)C(Cl)C(=O)OC` as the molecule, how does the “activation” value read?
A: Its value is 0.34%.

Q: For `O=C(NCc1cccnc1)Nc1ccc([N+](=O)[O-])cc1`, which “activation” value is on record?
A: The value was -2.5%.

Q: Which Potency does the source give for `Cn1sc(Cl)cc1=O` here?
A: The Potency was “inactive”.

Q: Which “activation” value does the source give for `N#CCC#N` here?
A: Its value is 5.24%.

Q: With `O=[Se]=O` as the molecule, how does the “activation” value read?
A: The value was -10.7%.

Q: Which “activation” value does the source give for `Cl/C=C\Cl` here?
A: Its value is -5.85%.

Q: Which “activation” value does the source give for `COC(N)=O` here?
A: Its value is -1.88%.

Q: For `CCCC(Cn1cncn1)c1ccc(Cl)cc1Cl` (stereo not given), which “activation” value is on record?
A: The value was -12.1%.

Q: For `CCOP(=S)(OCC)Oc1nc(Cl)c(Cl)cc1Cl`, which Potency is on record?
A: Its Potency is “inactive”.

Q: For `COc1cc(CC(C)N)cc2c1OCO2` (stereo not given), which “activation” value is on record?
A: The value was 3.5% [at 95.3 µM].

Q: With `CNP(=O)(OC)Oc1ccc(C(C)(C)C)cc1Cl` (stereo not given) as the molecule, how does the “activation” value read?
A: Its value is -5.08%.

Q: With `ClCCCCBr` as the molecule, how does the “activation” value read?
A: Its value is 2.1% [at 95.3 µM].

Q: For `Clc1cc(Cl)c(Cl)c(Cl)c1`, which “activation” value is on record?
A: The value was -1.96%.
